Laboratory results: PubChem BioAssay (NCATS)
Results filed as inconclusive are left out. Calls of active or inactive are those of the source. Unless noted, the call rests on the fitted dose curve; in most records, active means well fitted inhibition curve with a large enough effect; inconclusive means small, poorly fitted or top-dose-only effect; inactive means flat fitted curve, though single readings scatter.

Legend:
[1] = molecular target: Glucocorticoid receptor (Homo sapiens) (UniProt P04150); assay: GR-GFP Redistribution (AID 450;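 active means compounds whose dose series gives a full or clear partial fitted curve of increased nuclear translocation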; further: potency means the concentration at half of the fitted maximal effect); conditions: U2OS GR-GFP nuclear translocation, laser cytometry, 2 h
Chain of Glucocorticoid receptor (Homo sapiens) (P04150 whole entry, looked up, the tested form may be a part): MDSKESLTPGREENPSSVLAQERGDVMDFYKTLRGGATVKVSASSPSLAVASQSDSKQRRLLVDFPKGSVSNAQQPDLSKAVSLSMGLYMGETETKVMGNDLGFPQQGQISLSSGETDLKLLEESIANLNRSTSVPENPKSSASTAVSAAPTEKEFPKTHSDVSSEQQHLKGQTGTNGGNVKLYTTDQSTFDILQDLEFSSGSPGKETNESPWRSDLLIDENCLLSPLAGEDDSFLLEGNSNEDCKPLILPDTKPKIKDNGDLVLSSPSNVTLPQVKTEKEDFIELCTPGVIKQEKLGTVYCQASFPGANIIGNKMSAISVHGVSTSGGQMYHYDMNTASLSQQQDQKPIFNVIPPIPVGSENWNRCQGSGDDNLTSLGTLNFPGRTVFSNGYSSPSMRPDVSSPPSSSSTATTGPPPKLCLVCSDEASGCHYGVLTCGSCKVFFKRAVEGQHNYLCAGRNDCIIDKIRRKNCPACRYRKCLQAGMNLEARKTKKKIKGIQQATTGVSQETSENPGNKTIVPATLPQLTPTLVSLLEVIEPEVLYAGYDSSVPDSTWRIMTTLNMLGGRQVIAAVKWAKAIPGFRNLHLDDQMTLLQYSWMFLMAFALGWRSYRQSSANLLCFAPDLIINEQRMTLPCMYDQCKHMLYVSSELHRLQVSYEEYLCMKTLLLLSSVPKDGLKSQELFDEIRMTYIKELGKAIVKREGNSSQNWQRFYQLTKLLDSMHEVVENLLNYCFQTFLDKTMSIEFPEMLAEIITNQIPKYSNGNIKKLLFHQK

[2] = molecular target: Glucocorticoid receptor (Homo sapiens) (UniProt P04150); assay: GR-EFC Redistribution (AID 451; calls by dose curve; further: potency means the concentration at half of the fitted maximal effect); conditions: CHO-K1 GR-EFC translocation, beta-gal luminescence, 2 h
How it was run: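 CHO-K1 cells expressing nuclear EA and GR-ED fragments of b-gal; compounds titrated up to 46 uM final, 2 h at 37 C. GR nuclear translocation read as complemented b-gal luminescence after 1 h RT detection.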

[3] = molecular target: Mitogen-activated protein kinase 10 (Mus musculus) (UniProt Q61831); assay: JNK3 AlphaScreen Assay (AID 530; active means well fitted curve in either direction with a large enough effect, not every such curve was filed as active;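 further: kinase came from lysate of stimulated human HepG2 cells; signal reports phosphorylation of biotinylated GST-cJun 1-79 at Ser73 with 10 µM ATP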); conditions: JNK3 lysate, c-Jun phosphorylation; series mostly up to 57.1 µM
How it was run: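 Pre-activated (IL-1β/TNFα) JNK3 in HepG2 lysates phosphorylates biotin-GST-cJun(1-79), 10 uM ATP; anti-phospho-cJun(Ser73) AlphaScreen read at room temperature, pH 7.6 Tris buffer. Compounds pre-incubated 15 min as titrations.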

[4] = molecular target: 3',5'-cyclic-AMP phosphodiesterase 4B (Homo sapiens) (UniProt Q07343); assay: qHTS Assay for Inhibitors of PDE-IV (AID 607; active means well fitted activation curve with a large enough effect in the main read-out, with a control signal flat, not every such curve was filed as active); conditions: HEK293 ACTOne CNG channel cells, membrane potential fluorescence; series mostly up to 22.9 µM
Chain of 3',5'-cyclic-AMP phosphodiesterase 4B (Homo sapiens) (Q07343 whole entry, looked up): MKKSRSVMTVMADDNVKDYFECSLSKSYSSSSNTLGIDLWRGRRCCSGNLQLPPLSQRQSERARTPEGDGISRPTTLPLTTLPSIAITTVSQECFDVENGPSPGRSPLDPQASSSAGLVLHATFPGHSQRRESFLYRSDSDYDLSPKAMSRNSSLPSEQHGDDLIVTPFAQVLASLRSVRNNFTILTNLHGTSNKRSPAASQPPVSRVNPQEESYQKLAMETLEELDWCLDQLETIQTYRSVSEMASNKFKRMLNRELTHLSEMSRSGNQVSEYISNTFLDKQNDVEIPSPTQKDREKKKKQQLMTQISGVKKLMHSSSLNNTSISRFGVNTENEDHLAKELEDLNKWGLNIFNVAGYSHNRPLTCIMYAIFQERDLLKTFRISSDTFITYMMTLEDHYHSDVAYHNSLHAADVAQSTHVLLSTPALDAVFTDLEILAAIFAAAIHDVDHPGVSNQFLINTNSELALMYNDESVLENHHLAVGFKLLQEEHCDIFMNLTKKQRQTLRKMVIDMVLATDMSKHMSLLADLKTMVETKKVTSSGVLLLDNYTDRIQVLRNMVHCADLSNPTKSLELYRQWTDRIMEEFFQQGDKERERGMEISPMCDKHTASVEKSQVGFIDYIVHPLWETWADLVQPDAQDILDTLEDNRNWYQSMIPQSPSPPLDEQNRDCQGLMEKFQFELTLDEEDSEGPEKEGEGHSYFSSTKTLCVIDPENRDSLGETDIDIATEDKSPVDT
How it was run: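 Live HEK293 cells with a modified cyclic nucleotide-gated (CNG) channel report intracellular cAMP via membrane-potential dye fluorescence (ex 535/em 590 nm). Endogenous PDE-IV was targeted. Compounds were tested at up to 22.9 uM final; RO 20-1724 100 uM served as control.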

[5] = molecular target: Ubiquitin carboxyl-terminal hydrolase 1 (Homo sapiens) (UniProt O94782); assay: Inhibitors of USP1/UAF1: Pilot qHTS (AID 504865); conditions: purified USP1/UAF1, Ub-rhodamine cleavage fluorescence; series mostly up to 114 µM;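 further: rhodamine fluorescence freed from ubiquitin-rhodamine substrate followed over time; top concentration of the series differs between compounds; nearly all actives have a fitted effect of over 35% in size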
Chain of Ubiquitin carboxyl-terminal hydrolase 1 (Homo sapiens) (O94782 whole entry, looked up): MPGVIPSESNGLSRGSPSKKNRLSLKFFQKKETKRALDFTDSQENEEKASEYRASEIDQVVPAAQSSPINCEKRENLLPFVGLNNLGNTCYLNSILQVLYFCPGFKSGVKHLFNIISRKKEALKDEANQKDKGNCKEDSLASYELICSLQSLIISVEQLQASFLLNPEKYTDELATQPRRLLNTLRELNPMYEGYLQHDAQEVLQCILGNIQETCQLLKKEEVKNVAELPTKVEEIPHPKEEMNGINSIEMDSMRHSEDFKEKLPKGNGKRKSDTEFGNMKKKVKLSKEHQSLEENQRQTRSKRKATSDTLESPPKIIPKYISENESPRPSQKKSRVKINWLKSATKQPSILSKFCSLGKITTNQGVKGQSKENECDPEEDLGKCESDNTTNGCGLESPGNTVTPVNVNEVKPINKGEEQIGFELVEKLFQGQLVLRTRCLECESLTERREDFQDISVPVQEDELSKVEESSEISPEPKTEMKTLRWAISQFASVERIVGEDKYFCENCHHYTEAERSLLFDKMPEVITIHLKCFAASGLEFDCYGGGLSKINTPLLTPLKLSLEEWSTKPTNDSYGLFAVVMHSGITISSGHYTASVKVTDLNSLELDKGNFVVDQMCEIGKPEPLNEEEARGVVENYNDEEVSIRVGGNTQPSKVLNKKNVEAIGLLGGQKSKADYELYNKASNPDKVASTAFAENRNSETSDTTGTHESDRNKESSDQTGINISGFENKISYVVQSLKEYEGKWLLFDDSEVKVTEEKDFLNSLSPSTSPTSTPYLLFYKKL
How it was run: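 Enzyme-free wells gave the negative control, while test wells held 1nM USP1/UAF1 preincubated with compound for 15 min at room temperature. Ub-Rho at 150nM final started the reaction, and fluorescence at 480/540 nm was recorded kinetically.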

[6] = molecular target: DNA dC->dU-editing enzyme APOBEC-3G (Homo sapiens) (UniProt Q9HC16); assay: qHTS for inhibitors of Vif-A3G interactions: Validation (AID 588379); conditions: Vif-A3G protein interaction assay; series mostly up to 46.1 µM
Chain of DNA dC->dU-editing enzyme APOBEC-3G (Homo sapiens) (Q9HC16 whole entry, looked up): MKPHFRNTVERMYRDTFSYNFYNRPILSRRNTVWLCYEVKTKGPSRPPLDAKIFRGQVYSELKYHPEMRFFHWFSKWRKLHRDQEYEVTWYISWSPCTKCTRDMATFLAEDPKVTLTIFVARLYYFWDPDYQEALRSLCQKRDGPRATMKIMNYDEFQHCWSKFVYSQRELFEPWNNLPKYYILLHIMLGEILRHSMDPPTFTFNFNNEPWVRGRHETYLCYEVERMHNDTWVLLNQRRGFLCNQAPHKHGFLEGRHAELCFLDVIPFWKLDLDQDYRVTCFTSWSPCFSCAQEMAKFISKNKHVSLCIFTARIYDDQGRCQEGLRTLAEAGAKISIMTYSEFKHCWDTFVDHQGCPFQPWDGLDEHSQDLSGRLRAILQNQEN
How it was run: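 HeLa cells stably expressing Vif and A3G-eYFP, 700 cells/well, incubated overnight at 37 deg C, then exposed to compound overnight at 37 deg C. Inhibition of Vif-mediated degradation read as increased yellow fluorescence (Ex 488/Em 500-530) by laser-scanning cytometry.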

[7] = system: Zika virus NS2B-NS3 protease; assay: Primary screen GU AMC qHTS for Zika virus inhibitors (AID 1347154); conditions: Zika NS2B-NS3 unlinked protease, AMC fluorogenic substrate; series mostly up to 54.1 µM; further: nearly all actives have a fitted effect of over 70% in size
How it was run: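 Unlinked Zika NS2B hydrophilic domain–NS3 protease complex at 25 nM in 10 mM Tris-HCl pH 8.0, 0.01% Tween 20, with an AMC peptide substrate. Fluorescence change (340/450 nm) over 15 min at room temperature, normalized to controls, fitted to 4-parameter Hill.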

Measured: Potency

O[C@@H](Cc1ccncc1)C(Cl)(Cl)Cl
inactive: [1] > 46 µM | [2] > 46 µM | [3] | [4] | [5] | [6] | [7]
